The values below come from PubChem BioAssay AID894 (National Center for Advancing Translational Sciences (NCATS), 2007).

Where “and” joins values, the source holds several entries; their conditions need not be identical. Equal values may be shown once. Among all 150,000 compounds or so, about 6,500 (4.3%) were called active. Not shown: some 12% with an inconclusive outcome. Shown is part of a subset that was picked to be rich in actives. A number with no mark means an inactive call. Calls come from the whole dose curve; as a rule, active = well fitted inhibition curve with a large enough effect (not every such curve was filed as active); inconclusive = small, poorly fitted or top-dose-only effect, or another doubt; inactive = no such curve, though single readings can be large or run the other way.
% is set by controls: 0 for no effect and ±100 for the full control effect; potency is the fitted concentration of half-maximal effect.

Chain of 15-hydroxyprostaglandin dehydrogenase [NAD(+)] (Homo sapiens) (P15428 whole entry, looked up): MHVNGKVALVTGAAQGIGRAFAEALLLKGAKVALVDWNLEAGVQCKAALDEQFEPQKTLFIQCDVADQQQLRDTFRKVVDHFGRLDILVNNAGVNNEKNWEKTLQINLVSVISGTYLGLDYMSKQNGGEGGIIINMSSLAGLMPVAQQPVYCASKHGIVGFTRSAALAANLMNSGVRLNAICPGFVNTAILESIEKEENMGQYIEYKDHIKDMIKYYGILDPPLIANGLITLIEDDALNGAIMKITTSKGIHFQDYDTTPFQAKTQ

This assay addresses 15-hydroxyprostaglandin dehydrogenase [NAD(+)] (Homo sapiens) (UniProt P15428). Briefly: qHTS Assay for Inhibitors of HPGD (15-Hydroxyprostaglandin Dehydrogenase). The note with it: purified HPGD, NADH fluorescence kinetic, PGE2 substrate; activity change, negative = inhibition: stronger effect = lower value. From the text: Human 15-Hydroxyprostaglandin dehydrogenase (HPGD) catalyzes the inactivation of prostaglandin E2, and plays a major role in cancer biology by antagonizing the oncogenic potential of cyclooxygenase type 2 (COX2). Assays are available, based on absorbance/fluorescence increase of NADH with the substrate 15-OH prostaglandin E2. References 1. Myung SJ, Rerko RM, Yan M, Platzer P, Guda K, Dotson A, Lawrence E, Dannenberg AJ, Lovgren AK, Luo G, Pretlow TP, Newman RA, Willis J, Dawson D, Markowitz SD. 15-Hydroxyprostaglandin dehydrogenase is an in vivo suppressor of colon tumorigenesis. […] 2. Yan M, Rerko RM, Platzer P, Dawson D, Willis J, Tong M, Lawrence E, Lutterbaugh J, Lu S, Willson JK, Luo G, Hensold J, Tai HH, Wilson K, Markowitz SD. 15-Hydroxyprostaglandin dehydrogenase, a COX-2 oncogene antagonist, is a TGF-beta-induced suppressor of human gastrointestinal cancers. Proc Natl Acad Sci U S A. 2004 Dec 14;101(50):17468-73. 3. Yang L, Amann JM, Kikuchi T, Porta R, Guix M, Gonzalez A, Park KH, Billheimer D, Arteaga CL, Tai HH, Dubois R, Carbone DP, Johnson DH. Inhibition of Epidermal Growth Factor Receptor Signaling Elevates 15-Hydroxyprostaglandin Dehydrogenase in Non-Small-Cell Lung Cancer. Cancer Res. 2007 Jun 15;67(12):5587-5593. Inhibition of HPGD activity was screened by utilizing prostaglandin as an electron donor and NAD+ as an electron acceptor/cofactor. An increase in the fluorescence intensity due to conversion of NAD+ to NADH was used to measure the enzyme activity. NIH Chemical Genomics Center [NCGC] Structural Genomics Consortium [SGC]
Buffer: 50 mM Tris-HCl, 0.01% Tween 20, pH 8. Enzyme Buffer: 50 mM Tris-HCl, 0.5 mM NAD+ and 0.01% Tween 20, pH 8. Reagents/Controls: Buffer in columns 3 and 4 as negative control (no enzyme). Substrate/cofactor solution: 1 mM NAD+ and 30 uM prostaglandin (Sigma, prostaglandin E2, # P5640) final concentrations dispensed throughout the plate. Enzyme: 20 nM HPGD final concentration in columns 1, 2, 5-48. Column 1 and 2 is neutral (100% activity). A titration of control inhibitor GW5074 (G6416 Sigma-Aldrich, St. Louis, MO) top concentration 10 mM in DMSO, then 1:2 dilution for a total of 16 concentrations in duplicate) was pin-transferred into column 2. Assay Steps: Three uL of enzyme were dispensed to 1536-well Greiner black solid bottom plates. Compounds and control inhibitor (23 nL) were transferred via Kalypsys PinTool. The plates were incubated for 15 min at room temperature, and then 1 uL of substrate/cofactor solution was added to start the reaction. The plates were immediately transferred to and read 5 times every 30 seconds on ViewLux High-throughput CCD imager (Perkin-Elmer) using 360 nm excitation and 450 nm emission fluorescence protocol. The fluorescence intensity difference between the last and the first time points was used to compute reaction progress.
With `OC(Cn1c2ccccc2c2ccccc21)C[n+]1ccccc1` (configuration not stated), the activity change, negative = inhibition is -3.99%.

In the case of `CC(C)(c1ccc(OC[C@@H]2CO2)cc1)c1ccc(OC[C@H]2CO2)cc1`, the Potency is 12.6 µM (active).

On to `C=CCSSCC=C`, for which the Potency is 8.91 µM (active).

Consider `CCC(C)C(=O)O[C@@H]1C[C@@]2(C)C(c3ccoc3)OC(=O)CC23OC2(C)O[C@@]14[C@@]1(C)C(CC(=O)OC)C5(C)CC1(O)C(O)(C5OC(=O)C1(C)OC1C)C(OC(C)=O)[C@@]34O2` (some centres not stated), for which the activity change, negative = inhibition was -23.2%.

Take `CN(C)C1C(=O)C(C(N)=O)=C(O)[C@@]2(O)C(=O)C3=C(O)c4c(O)cccc4[C@@](C)(O)C3C[C@@H]12` (some centres not stated): the activity change, negative = inhibition is -15.2%.

For the compound `Cc1cccc2c3c(ccc12)C1=C(C(=O)C3=O)C(C)CO1` (configuration not stated), the Potency was 17.8 µM (active).

For the compound `CC(C)(O)c1[se]c2ccccc2c1I`, the activity change, negative = inhibition was -24.2%.

For `CC(Cl)Cl`, the activity change, negative = inhibition is -8.77%.

As to `Clc1ccccc1`, the activity change, negative = inhibition is -8.83%.

For the compound `CCCCC/C=C\C/C=C\C/C=C\C/C=C\CCCCCC(=O)NCCO`, the activity change, negative = inhibition was -7.58% and -6.46%.

On to `COC1=C[C@]23CCCN2CCc2cc4c(cc2[C@@H]3[C@@H]1O)OCO4`, for which the activity change, negative = inhibition is -6.42%.

Take `Clc1ccc([C@@H]2C[C@H]3CC[C@@H]2N3)cn1`: the activity change, negative = inhibition was 0.221%.

Regarding `Cc1cccc(N2C(=O)NC(=O)/C(=C\c3cnn(-c4ccccc4)c3)C2=O)c1`, the Potency was 10 µM (active).

On to `CCC/C(=N\O)c1c[nH]c2ccccc12`, for which the activity change, negative = inhibition is -17.4%.

For `CCN1C[C@@]2(COC)CC[C@H](OC)[C@]34[C@@H]1[C@]1(OCO[C@@]15C[C@@H](OC)C1C[C@H]3[C@H]5[C@@H]1OC)[C@H](O)[C@@H]24`, the activity change, negative = inhibition was -0.114%.

Regarding `Cc1nc2nc(C)c(CCC(=O)N3CCC4(CC3)OCCO4)c(C)n2n1`, the activity change, negative = inhibition was -4.62%.

Consider `COc1c(O)ccc2c1-c1c3c(cc4c1C(C2)N(C)CC4)OCO3` (configuration not stated), for which the activity change, negative = inhibition is -4.96%.

In the case of `ClC(Cl)(Cl)c1ccccc1`, the activity change, negative = inhibition was -5.6% and -7.46%.

For the compound `Cc1cccc([C@H](C)c2cnc[nH]2)c1C`, the activity change, negative = inhibition is -10.2%.

As for `COC(=O)N(c1ccc(OC)cc1)P1(=S)OCCC(C)O1` (configuration not stated), the Potency is 4.47 µM (active).

As to `N#Cc1c(Cl)c(Cl)c(Cl)c(C#N)c1Cl`, the Potency is 2.51 µM (active).

Turning to `c1ccc2c(c1)[I+]c1ccccc1-2`, the activity change, negative = inhibition was -12.3% and -15.8%.

For `Cc1ccc(Cn2c(C)c3cnn(CC(=O)N4CCC5(CC4)OCCO5)c(=O)c3c2C)cc1`, the activity change, negative = inhibition is -21.8%.

In the case of `CCCCn1c(O)c(C(CC)=NCc2ccco2)c(=O)[nH]c1=O`, the activity change, negative = inhibition was 1.83%.

`Nc1ccc([N+](=O)[O-])cc1`: the activity change, negative = inhibition was -4.46%.

Turning to `O=[N+]([O-])c1ccc(Cl)c(Cl)c1`, the activity change, negative = inhibition is -4.16%.

With `O=C(c1cc(-c2ccncc2)nc2ccccc12)N1CCC2(CC1)OCCO2`, the activity change, negative = inhibition was -3.06%.

Take `CC(=O)NC(=O)NC(C)Cc1ccccc1` (configuration not stated): the activity change, negative = inhibition is -9.28%.

`c1csc(CN2CCCC3(CCNCC3)C2)n1`: the activity change, negative = inhibition is -0.589%.

Turning to `C[C@@]12CCC3C(CC[C@@H]4CC(O)CC[C@@]34C)C1CCC2O` (some centres not stated), the activity change, negative = inhibition was -3.43%.

`COC(=O)c1ccc2[se]c(CC3CCCCC3)c(I)c2c1`: the activity change, negative = inhibition is -2.23%.

Regarding `CCCC[N+]1(C)C2CC(OC(=O)C(CO)c3ccccc3)CC1C1OC12` (configuration not stated), the activity change, negative = inhibition is -2.83%.

As to `CCC(=NCc1ccco1)c1c(O)n(Cc2ccccc2)c(=O)[nH]c1=O`, the Potency is 15.8 µM (active).

`CCC1(c2ccccc2)C(=O)NC(=O)N(C)C1=O` (configuration not stated): the activity change, negative = inhibition was -4.89%.

In the case of `CCN(CC)C(=O)c1ccc(NC(=O)c2cc(-n3cnnc3)ccc2Cl)cc1`, the Potency was 1.41 µM (active).

Regarding `N#CC(C#N)=Cc1cc(O)c(O)c([N+](=O)[O-])c1`, the Potency is 22.4 µM (active).

Take `CCNC[C@H](O)c1cccc(O)c1`: the activity change, negative = inhibition was -6.69%.

Consider `CC(=O)NBr`, for which the activity change, negative = inhibition is -7.45%.

For `c1ccc(CCCCN2CCC(c3ccccc3)CC2)cc1`, the activity change, negative = inhibition was -7.8%.

Consider `Cc1ccc(N2C(=O)NC(=O)C(CCc3ccncc3)(Cc3cccc(Cl)c3Cl)C2=O)cc1` (configuration not stated), for which the activity change, negative = inhibition was -5.28%.

As to `N[C@H](Cc1o[nH]c(=O)c1Cl)C(=O)O`, the activity change, negative = inhibition is 0.654%.

As to `O=c1c2ccccc2nc(-c2ccc(Cl)cc2Cl)n1-c1ccncc1`, the activity change, negative = inhibition is -1.06%.

Turning to `CC12CN3CC(C)(CN(C1)C3c1cccs1)C2` (configuration not stated), the activity change, negative = inhibition is -2.07%.

For `CC(=O)O[C@H]1CC[C@@]2(C)[C@@H](CC[C@H]3[C@H]2CC(=O)[C@]2(C)[C@@H]3C[C@@H](N3CC3)[C@H]2C(C)=O)C1`, the activity change, negative = inhibition is -8.48%.

With `CC(C)(C)c1ccc(CN2C(=O)CN=C(c3ccccc3)c3ccccc32)cc1`, the activity change, negative = inhibition was -17.9%.

For the compound `CCC(=NCCc1ccccc1)c1c(O)n(C2CCCCC2)c(=O)[nH]c1=O`, the activity change, negative = inhibition was -16.1%.

Consider `CC(C)(O)/C=C\C(=O)[C@](C)(O)[C@H]1[C@H](O)C[C@]2(C)[C@@H]3CC=C4[C@@H](C=C(O)C(=O)C4(C)C)[C@]3(C)C(=O)C[C@@]12C`, for which the activity change, negative = inhibition was -9.86%.
